Assay [1] has as its target Aldehyde dehydrogenase, mitochondrial (Homo sapiens) (UniProt P05091). As to the kind of experiment: qHTS for Inhibitors of the Aldehyde Dehydrogenase Family (ALDH2) Primary screen (AID 2061308). Further: nearly all actives have a fitted effect of over 55% in size. To be noted: ALDH2 enzyme inhibition qHTS, 1536-well; series mostly up to 56 µM. In general terms: qHTS replaces the single test concentration by a dilution series.
The target in assay [2] is Retinaldehyde dehydrogenase 3 (Homo sapiens) (UniProt P47895). Kind of assay: qHTS for Inhibitors of the Aldehyde Dehydrogenase Family (ALDH1A3) Primary screen (AID 2061315). The settings on record: ALDH inhibition qHTS; series mostly up to 56 µM.

Inconclusive results are not listed. Where a call stands in place of a potency, no number is given. Calls of active or inactive are those of the source. The call rests on the fitted dose curve; in most records, active means well fitted curve in the direction sought with a large enough effect; inconclusive means small, poorly fitted or top-dose-only effect, or another doubt; inactive means no such curve, though single readings can be large; an effect the other way counts as inactive or inconclusive.

Take `Cc1ccc(OCCn2c(CCNC(=O)C3CCNCC3)nc3ccccc32)cc1`: the Potency entry in assay [1] and in assay [2] was “inactive” each time.

`CCN(Cc1sccc1C)c1ncnc2ccc(-c3ccc4c(c3)OCO4)cc12`: the Potency entry in assay [1] and in assay [2] was “inactive” in each case.

As to `Oc1ccc(-c2ccccc2F)c2cccnc12`, the Potency entry in assay [1] and in assay [2] was “inactive” each time.

As for `Cc1ccnc(NC(=S)N2CCCN(c3cccc(C(F)(F)F)c3)CC2)c1`, the Potency entry in assay [1] and in assay [2] was “inactive” each time.

With `FC(F)(F)c1cccc(N2CCN(C(=S)Nc3nccc4ccccc34)CC2)c1`, the Potency entry in assay [1] and in assay [2] was “inactive” throughout.

On to `CCN1CCN(Cc2ccc(C(=O)Nc3ccc(C)c(Oc4ccc5c(c4)CC(=O)N5)c3)cc2C(F)(F)F)CC1`, for which the Potency entry in assay [1] and in assay [2] was “inactive” each time.

On to `CC(=O)Nc1nc(-c2ccc3c(c2)CCN3C(=O)c2ccccc2C)c(C)s1`, for which the Potency entry in assay [1] and in assay [2] was “inactive” in each case.

Consider `COc1cccc(C2c3c(ncn(-c4ccc(NC(C)=O)cc4)c3=N)Oc3ccc4ccccc4c32)c1` (stereo not drawn), for which the Potency result in assay [1] and in assay [2] was “inactive” each time.

For the compound `O=C(CNC(=O)c1ccc(Cl)cc1Cl)OC(C(=O)Nc1cc(C(F)(F)F)ccc1Cl)c1ccccc1` (stereo not drawn), the Potency result in assay [1] and in assay [2] was “inactive” in each case.

As for `Cc1ccnc(NC(=S)NCCNc2cccc(C(F)(F)F)c2)c1`, the Potency entry in assay [1] and in assay [2] was “inactive” in each case.

As for `COc1ccc(C2=Nn3c(nnc3-c3ccccc3F)SC2)cc1OC1CCOC1` (stereo not drawn), the Potency entry in assay [1] and in assay [2] was “inactive” throughout.

`Cc1ccc(-c2cc(C(=O)NCc3ccc(S(C)(=O)=O)cc3)c3ccccc3n2)cc1C`: the Potency result in assay [1] and in assay [2] was “inactive” each time.

Consider `Cc1cnc(-c2ccccc2C(C)C)nc1NCC1CCN(C)CC1`, for which the Potency entry in assay [1] and in assay [2] was “inactive” throughout.

With `Cc1ccc(-n2cnc3cc(C(=O)N4CCCCC4)ccc32)cc1`, the Potency result in assay [1] and in assay [2] was “inactive” throughout.

As for `O=[N+]([O-])c1cccc(S(=O)(=O)N2CCN(S(=O)(=O)c3ccc4c(c3)OCCO4)CC2)c1`, the Potency entry in assay [1] and in assay [2] was “inactive” throughout.

For `CC(Nc1nc(-c2ccccc2C(F)(F)F)nc2ccccc12)c1ccc(-c2ccccc2)cc1` (stereo not drawn), the Potency result in assay [1] and in assay [2] was “inactive” throughout.

For `O=C(O)c1ccc2c(c1)C(=O)N([C@H](Cc1cccc3ccccc13)C(=O)O)C2=O`, the Potency entry in assay [1] and in assay [2] was “inactive” throughout.

Regarding `CC1=CCC(O)C2(C)CCC3C(C)C(=O)OC3C12` (stereo not drawn), the Potency result in assay [1] and in assay [2] was “inactive” throughout.

For `CC(=O)Nc1sc2c(c1-c1ccc3c(c1)OCCO3)CCNC2`, the Potency entry in assay [1] and in assay [2] was “inactive” in each case.

For `O=C(CNC(=O)c1ccccc1)OC(CCc1ccccc1)C(=O)Nc1cc(C(F)(F)F)ccc1Cl` (stereo not drawn), the Potency entry in assay [1] and in assay [2] was “inactive” in each case.

With `Cn1c2ccsc2c2ncn(Cc3ccccc3F)c(=O)c21`, the Potency result in assay [1] and in assay [2] was “inactive” in each case.

Consider `C=C1CCC[C@]2(C)C[C@]3(O)OC(=O)C(C)=C3C[C@@H]12`, for which the Potency entry in assay [1] and in assay [2] was “inactive” throughout.

For `COc1ccc(-c2nc3ccc(OC)cc3s2)cc1`, the Potency entry in assay [1] and in assay [2] was “inactive” each time.

Consider `Cc1cc(C)nc(NC(=S)N2CCN(c3ccc(Cl)c(Cl)c3Cl)CC2)c1`, for which the Potency result in assay [1] and in assay [2] was “inactive” each time.

For `O=[S+]([O-])(c1ccc2c(c1)OCCO2)N1CCN([S+](=O)([O-])c2ccc(F)cc2Br)CC1`, the Potency result in assay [1] and in assay [2] was “inactive” throughout.

As for `CN(C)c1ccc2nc(NC(=S)N3CCN(c4cccc(C(F)(F)F)c4)CC3)sc2c1`, the Potency entry in assay [1] and in assay [2] was “inactive” throughout.

On to `CCNC(=O)c1ccc(-c2ccc3ncnc(NCCc4cnc[nH]4)c3c2)o1`, for which the Potency result in assay [1] and in assay [2] was “inactive” each time.

As to `COc1ccccc1C1N=C(Nc2nc3ccccc3o2)NC2=C1C(=O)CCC2` (stereo not drawn), the Potency result in assay [1] and in assay [2] was “inactive” in each case.

Consider `Cc1cc2c(s1)c1cnn(Cc3cccc(Cl)c3F)c(=O)c1n2C`, for which the Potency entry in assay [1] and in assay [2] was “inactive” in each case.

As for `CCn1cnc2c(Nc3cc(F)cc(F)c3)nc(C(=O)COc3c(F)c(F)cc(F)c3F)nc21`, the Potency entry in assay [1] and in assay [2] was “inactive” in each case.

Take `CCOc1ccc(C(=O)Nc2ccc(-c3nc4ccccc4s3)cc2)cc1[N+](=O)[O-]`: the Potency entry in assay [1] and in assay [2] was “inactive” each time.

In the case of `Fc1ccccc1-c1nnc2n1N=C(c1ccc(OC(F)F)c(OCC3CC3)c1)CS2`, the Potency result in assay [1] and in assay [2] was “inactive” throughout.

As for `Cc1cnc(-c2ccccc2C(C)C)nc1NCC1CCN(C2COC2)CC1`, the Potency entry in assay [1] and in assay [2] was “inactive” in each case.

Consider `Cc1ccc(NS(=O)(=O)c2cccc(F)c2)cc1C`, for which the Potency entry in assay [1] and in assay [2] was “inactive” each time.

The values are drawn from PubChem BioAssay (NCATS).
